This note sets out measurements from PubChem BioAssay (NCATS).

Inconclusive results are not listed. Calls of active or inactive are those of the source. Unless noted, calls come from the whole dose curve; as a rule, active = well fitted curve in the direction sought with a large enough effect; inconclusive = small, poorly fitted or top-dose-only effect, or another doubt; inactive = no such curve, though single readings can be large; an effect the other way counts as inactive or inconclusive.

Experiment [1] concerns the target Glucocorticoid receptor (Homo sapiens) (UniProt P04150). In words: GR-GFP Redistribution (AID 450;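 active = compounds whose dose series gives a full or clear partial fitted curve of increased nuclear translocation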; note: potency is the fitted concentration of half-maximal effect). The note with it: U2OS GR-GFP nuclear translocation, laser cytometry, 2 h.
The target is the same in experiment [2]. In words: GR-EFC Redistribution (AID 451; calls by dose curve; note: potency is the fitted concentration of half-maximal effect). The following applies: CHO-K1 GR-EFC translocation, beta-gal luminescence, 2 h. In a few lines:
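CHO-K1 cells expressing nuclear EA and GR-ED fragments of b-gal; compounds titrated up to 46 uM final, 2 h at 37 C. GR nuclear translocation read as complemented b-gal luminescence after 1 h RT detection.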

Experiment [3] concerns the target 3',5'-cyclic-AMP phosphodiesterase 4B (Homo sapiens) (UniProt Q07343). The experiment is described as follows: qHTS Assay for Inhibitors of PDE-IV (AID 607; active = well fitted activation curve with a large enough effect in the main read-out, with a control signal flat, not every such curve was filed as active; note: % of control where 0% means no effect). In a few lines: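 HEK293 ACTOne cells with CNG channel (1000/well), endogenous PDE4; membrane potential dye, compounds up to 22.9 uM final. Fluorescence Ex 535/Em 590; RO 20-1724 (100 uM final) as reference.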
Background: qHTS replaces the single test concentration by a dilution series.

Experiment [4] is described as follows: qHTS Assay for Lipid Storage Modulators (AID 1519; calls by dose curve; for activity change, negative = inhibition: % is set by controls: 0 for no effect and ±100 for the full control effect). The following applies: Drosophila S3 cells, BODIPY lipid droplet/cell ratio, laser cytometry, cells loaded with oleic acid. In a few lines:
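Cells seeded at 5,000 per well were treated with compounds over a concentration series and loaded with oleic acid (400 uM, as added). Lipid droplet fluorescence (488 nm excitation, 500-530 nm channel) was read by laser-scanning cytometry and normalized to 20 uM Triacsin C.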

Experiment [5] deals with Ubiquitin carboxyl-terminal hydrolase 1 (Homo sapiens) (UniProt O94782). The experiment is described as follows: Inhibitors of USP1/UAF1: Pilot qHTS (AID 504865). Note: potency is the fitted concentration of half-maximal effect; nearly all actives have a fitted effect of over 35% in size. In a few lines: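 Enzyme-free wells gave the negative control, while test wells held 1nM USP1/UAF1 preincubated with compound for 15 min at room temperature. Ub-Rho at 150nM final started the reaction, and fluorescence at 480/540 nm was recorded kinetically.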
Sequence of Ubiquitin carboxyl-terminal hydrolase 1 (Homo sapiens) (O94782 whole entry, looked up): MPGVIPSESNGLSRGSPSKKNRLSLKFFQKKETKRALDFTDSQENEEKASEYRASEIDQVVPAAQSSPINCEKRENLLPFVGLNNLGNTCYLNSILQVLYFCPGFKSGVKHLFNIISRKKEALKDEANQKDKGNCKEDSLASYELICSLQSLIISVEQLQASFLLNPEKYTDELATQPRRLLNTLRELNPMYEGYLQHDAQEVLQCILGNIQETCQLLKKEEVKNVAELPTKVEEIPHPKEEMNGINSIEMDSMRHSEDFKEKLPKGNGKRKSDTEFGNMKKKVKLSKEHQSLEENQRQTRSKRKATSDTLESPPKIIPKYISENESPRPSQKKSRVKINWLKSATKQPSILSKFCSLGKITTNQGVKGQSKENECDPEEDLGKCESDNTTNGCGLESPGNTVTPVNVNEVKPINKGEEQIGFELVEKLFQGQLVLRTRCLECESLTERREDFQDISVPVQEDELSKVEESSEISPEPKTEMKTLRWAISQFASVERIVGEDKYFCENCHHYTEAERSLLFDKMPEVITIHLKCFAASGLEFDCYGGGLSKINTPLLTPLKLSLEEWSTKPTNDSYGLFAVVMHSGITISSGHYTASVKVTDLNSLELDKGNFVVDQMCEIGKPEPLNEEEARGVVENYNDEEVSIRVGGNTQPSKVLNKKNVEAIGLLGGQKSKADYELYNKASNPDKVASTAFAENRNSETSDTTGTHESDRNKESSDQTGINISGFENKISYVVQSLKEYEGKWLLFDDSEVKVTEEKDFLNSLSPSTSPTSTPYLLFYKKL

Experiment [6] addresses DNA dC->dU-editing enzyme APOBEC-3G (Homo sapiens) (UniProt Q9HC16). The experiment is described as follows: qHTS for inhibitors of Vif-A3G interactions: Validation (AID 588379). Note: 0% is about no effect. In a few lines: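 HeLa cells stably expressing Vif and A3G-eYFP, 700 cells/well, incubated overnight at 37 deg C, then exposed to compound overnight at 37 deg C. Inhibition of Vif-mediated degradation read as increased yellow fluorescence (Ex 488/Em 500-530) by laser-scanning cytometry.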

Experiment [7] concerns Zika virus NS2B-NS3 protease. In words: Primary screen GU AMC qHTS for Zika virus inhibitors (AID 1347154).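 Note: 0% = no-inhibitor control and -100% = no-enzyme control; nearly all actives have a fitted effect of over 70% in size.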 In a few lines:
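Unlinked Zika NS2B hydrophilic domain–NS3 protease complex at 25 nM in 10 mM Tris-HCl pH 8.0, 0.01% Tween 20, with an AMC peptide substrate. Fluorescence change (340/450 nm) over 15 min at room temperature, normalized to controls, fitted to 4-parameter Hill.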

The nature of experiment [8]: Counterscreen qHTS for small molecule stabilizers of the endoplasmic reticulum resident proteome: GLuc-NoTag assay (AID 1508627). Note: potency is the fitted concentration of half-maximal effect. In a few lines:
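SH-SY5Y cells stably expressing constitutively secreted GLuc without SERCaMP tag, exposed to compound for 19 hr, then to 100 nM thapsigargin for 4 hr at 37C. Medium luciferase was read by coelenterazine luminescence without lysis.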
(In general: A counterscreen serves to expose hits that act by an unwanted route or on another target.)

Experiment [9] in a line: Confirmatory qHTS for small molecule stabilizers of the endoplasmic reticulum resident proteome: Secreted ER Calcium Modulated Protein (SERCaMP) assay (AID 1508628). Note: potency is the fitted concentration of half-maximal effect; nearly all actives have a fitted effect of over 40% in size. In a few lines: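 SH-SY5Y cells stably expressing GLuc-SERCaMP, treated 16 h with compound (primary 1.53, 7.67, 38.3 uM; confirmation 11 concentrations, up to 76.6 uM), then 100 nM thapsigargin for 4 h. Secreted Gaussia luciferase in medium read by coelenterazine luminescence.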

A short description of experiment [10]: Cell Viability qHTS for small molecule stabilizers of the endoplasmic reticulum resident proteome (AID 1508629).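 Note: human SH-SY5Y neuroblastoma cells carrying the GLuc-SERCaMP reporter; compound exposure about 46 h in total before the viability read; % is set by controls: 0 for no effect and ±100 for the full control effect.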 The note with it: cell viability counter-screen, 100 nM thapsigargin for final 4 h.

Sequence of Glucocorticoid receptor (Homo sapiens) (P04150 whole entry, looked up): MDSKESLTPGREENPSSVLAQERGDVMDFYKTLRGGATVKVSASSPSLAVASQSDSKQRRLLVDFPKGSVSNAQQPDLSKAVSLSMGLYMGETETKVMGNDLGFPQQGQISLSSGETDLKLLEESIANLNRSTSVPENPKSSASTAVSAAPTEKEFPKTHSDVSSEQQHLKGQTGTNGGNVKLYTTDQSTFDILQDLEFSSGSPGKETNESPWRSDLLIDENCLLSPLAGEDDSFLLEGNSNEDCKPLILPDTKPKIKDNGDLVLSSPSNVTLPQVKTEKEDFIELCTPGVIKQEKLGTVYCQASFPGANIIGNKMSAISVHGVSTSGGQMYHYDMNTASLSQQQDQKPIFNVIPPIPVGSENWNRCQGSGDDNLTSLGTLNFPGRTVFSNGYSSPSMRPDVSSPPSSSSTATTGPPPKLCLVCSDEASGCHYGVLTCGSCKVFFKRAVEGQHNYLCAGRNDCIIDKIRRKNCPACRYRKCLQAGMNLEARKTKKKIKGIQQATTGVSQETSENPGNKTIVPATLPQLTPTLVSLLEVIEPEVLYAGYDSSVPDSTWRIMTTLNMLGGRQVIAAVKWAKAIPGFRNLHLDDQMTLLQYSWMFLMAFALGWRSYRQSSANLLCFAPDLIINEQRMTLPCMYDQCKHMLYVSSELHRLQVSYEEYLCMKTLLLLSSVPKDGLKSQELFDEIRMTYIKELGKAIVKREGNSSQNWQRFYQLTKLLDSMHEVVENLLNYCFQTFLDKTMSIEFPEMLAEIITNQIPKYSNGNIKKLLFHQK
Sequence of 3',5'-cyclic-AMP phosphodiesterase 4B (Homo sapiens) (Q07343 whole entry, looked up): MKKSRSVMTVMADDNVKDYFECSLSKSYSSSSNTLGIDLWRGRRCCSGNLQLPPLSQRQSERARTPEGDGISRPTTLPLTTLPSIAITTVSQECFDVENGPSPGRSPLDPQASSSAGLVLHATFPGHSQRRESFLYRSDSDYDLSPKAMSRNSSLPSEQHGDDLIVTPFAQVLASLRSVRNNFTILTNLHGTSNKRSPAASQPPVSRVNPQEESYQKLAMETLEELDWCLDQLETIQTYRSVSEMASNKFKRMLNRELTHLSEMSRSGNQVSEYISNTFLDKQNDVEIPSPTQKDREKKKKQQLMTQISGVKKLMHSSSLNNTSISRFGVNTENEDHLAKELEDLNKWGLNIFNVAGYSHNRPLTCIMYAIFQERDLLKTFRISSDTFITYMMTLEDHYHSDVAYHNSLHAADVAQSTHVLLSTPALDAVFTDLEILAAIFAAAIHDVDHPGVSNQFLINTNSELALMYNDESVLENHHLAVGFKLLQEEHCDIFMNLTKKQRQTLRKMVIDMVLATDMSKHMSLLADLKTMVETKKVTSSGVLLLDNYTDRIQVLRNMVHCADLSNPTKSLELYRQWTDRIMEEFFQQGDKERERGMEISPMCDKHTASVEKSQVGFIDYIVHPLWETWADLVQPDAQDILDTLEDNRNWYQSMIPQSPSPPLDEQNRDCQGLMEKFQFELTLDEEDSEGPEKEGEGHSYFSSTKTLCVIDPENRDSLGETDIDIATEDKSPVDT
Sequence of DNA dC->dU-editing enzyme APOBEC-3G (Homo sapiens) (Q9HC16 whole entry, looked up): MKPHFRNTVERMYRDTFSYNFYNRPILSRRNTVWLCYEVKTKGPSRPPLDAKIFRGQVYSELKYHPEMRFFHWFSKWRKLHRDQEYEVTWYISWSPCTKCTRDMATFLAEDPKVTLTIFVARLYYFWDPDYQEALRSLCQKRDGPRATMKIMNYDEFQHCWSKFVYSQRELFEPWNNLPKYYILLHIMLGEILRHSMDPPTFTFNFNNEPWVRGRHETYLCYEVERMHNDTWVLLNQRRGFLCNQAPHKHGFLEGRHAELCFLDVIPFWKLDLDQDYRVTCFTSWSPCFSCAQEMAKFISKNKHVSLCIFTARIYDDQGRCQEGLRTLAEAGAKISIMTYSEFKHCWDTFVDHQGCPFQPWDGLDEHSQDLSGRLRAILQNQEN

For the compound `Cl.Cl.Cl.Cl.Cl.Cl.N.N.N.N.NNNNN.NNNNN.O.O.[Ru].[Ru].[Ru]`, the Potency in [1] is > 46 µM (inactive); in [2], > 46 µM (inactive); in experiment [5], 50.1 µM (active); in [8], 12.6 µM (active); in [9] it was 15.8 µM (active). In addition, the Potency entry in experiment [3], in [6] and in experiment [7] was “inactive” in each case. Further, the activity change, negative = inhibition in [4] (at 57.5 µM (top of the series)) is -5.89% (inactive). Besides, the max response was -27.5% in experiment [4] (measured here: cell count channel max response), -31.1% in experiment [4] (measured here: lipid channel max response) and 7.14% (inactive) in experiment [10].
Turning to `NCCc1cccc(O)c1`, in experiment [7], the Potency result was “inactive”.
